Measurements published in PubChem BioAssay (NCATS).
“And” between values parts separate entries of the source, which are not always exact repeats. Equal entries are not always repeated. Inconclusive results are not listed. Where a call stands in place of a potency, no number is given. The source made the active and inactive calls. Unless noted, calls follow the shape of the dose curve; as a rule, active = well fitted curve in the direction sought with a large enough effect; inconclusive = small, poorly fitted or top-dose-only effect, or another doubt; inactive = no such curve, though single readings can be large; an effect the other way counts as inactive or inconclusive.

Key:
[1] = Validation of Assay for Modulators of Lamin A Splicing (AID 1459; active = well fitted curve in the direction sought with a large enough effect in the signal ratio; the % refers to the signal ratio;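 also: cells exposed to compound for two days before reading; ratio rise marks activators and ratio drop marks inhibitors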)
Method in brief: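 Readout: ratio of GFP (500-530 nm) to RFP (575-640 nm) total object intensity by 488 nm laser-scanning cytometry after 48 hrs. Cells were HeLa S3 clones carrying lamin A-EGFP minigene plus DsRed2 viability reporter; vehicle 0.5% DMSO final.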

[2] = target: DNA repair nuclease/redox regulator APEX1 (Homo sapiens) (UniProt P27695); test: qHTS Validation Assay for Inhibitors of the Human Apurinic/apyrimidinic Endonuclease 1 (APE1) (AID 1705; also: potency is read from the fitted curve at half-maximal effect;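 as to activity change, negative = inhibition: TAMRA fluorescence gain over two minutes as APE1 cuts a quenched THF abasic duplex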)
Method in brief: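 Read-out: TAMRA fluorescence (525 nm ex, 598 nm em) from cleavage of a quenched THF abasic-site duplex, 50 nM final; activity taken as intensity change between third and first of three reads 60 s apart.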

[3] = Counterscreen for APE1 Inhibitors: Fluorescent Dye Displacement Validation Assay (AID 1707)
Method in brief: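 Thiazole Orange displacement from dsDNA: 250 nM ThO with 50 nM TAMRA-labelled abasic-site (tetrahydrofuran) duplex in 50 mM Tris-HCl pH7.5, 50mM NaCl, 2 mM MgCl2, 0.01% Tween-20. Loss of endpoint fluorescence (ex 480 nm, em 540 nm) flags DNA binders.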

[4] = target: Endonuclease 4 (Escherichia coli (strain K12)) (UniProt P0A6C1); test: Counterscreen for APE1 Inhibitors: qHTS Validation Assay for Inhibitors of Endonuclease IV (AID 1708)
Method in brief: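 Enzymatic AP-site incision assay using a double-stranded THF substrate labelled with TAMRA and BHQ-2; released fluorescence signals activity. Enzyme 2 nM, substrate 50 nM, 15 min compound preincubation.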

[5] = qHTS for differential inhibitors of proliferation of Plasmodium falciparum line 7G8 (AID 1815);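 also: parasite growth measured after three days of incubation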; also: potency is read from the fitted curve at half-maximal effect
[6] = qHTS for differential inhibitors of proliferation of Plasmodium falciparum line GB4 (AID 1816); details: Potency: Plasmodium falciparum GB4 proliferation inhibition;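 also: parasite growth measured after 72 h incubation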; also: potency is read from the fitted curve at half-maximal effect
[7] = qHTS for differential inhibitors of proliferation of Plasmodium falciparum line 3D7 (AID 1876); also: potency is read from the fitted curve at half-maximal effect
[8] = target: Alpha-galactosidase A (Homo sapiens) (UniProt P06280); test: Counterscreen for Glucocerebrosidase Inhibitors: qHTS Assay for Human alpha-Galactosidase at pH 4.5 (AID 992)
Method in brief: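 Enzyme at 2 nM final was combined with compound (0.7 nM to 77 uM) and 80 uM 4-methylumbelliferyl alpha-D-galactopyranoside in 50 mM citric acid, 0.005% Tween-20, pH 4.5. After 20 min at room temperature, fluorescence was read (Ex 365/Em 440 nm); AC50 came from Hill fits.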

[9] = target: alpha-glucosidase (Oryza sativa, rice) (UniProt Q653V4); test: Counterscreen for Glucocerebrosidase Inhibitors: qHTS Assay for Rice alpha-Glucosidase at pH 5.0 (AID 997)
Method in brief: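 Rice alpha-glucosidase (4 nM final) with 400 uM 4-methylumbelliferyl-alpha-D-glucopyranoside in citrate buffer pH 5.0, 20 min at room temperature, stopped at pH 10; fluorescence 365/440 nm, compounds 0.7 nM–77 uM, AC50 from Hill fits.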

[10] = qHTS Assay for Lipid Storage Modulators (AID 1519; calls by dose curve); details: Drosophila S3 cells, BODIPY lipid droplet/cell ratio, laser cytometry, cells loaded with oleic acid; for activity change, negative = inhibition: at 57.5 µM (top of the series)
Method in brief: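 Cells seeded at 5,000 per well were treated with compounds over a concentration series and loaded with oleic acid (400 uM, as added). Lipid droplet fluorescence (488 nm excitation, 500-530 nm channel) was read by laser-scanning cytometry and normalized to 20 uM Triacsin C.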

[11] = measured here: cell count channel max response
[12] = measured here: lipid channel max response

DNA repair nuclease/redox regulator APEX1 (Homo sapiens), sequence (P27695 whole entry, looked up): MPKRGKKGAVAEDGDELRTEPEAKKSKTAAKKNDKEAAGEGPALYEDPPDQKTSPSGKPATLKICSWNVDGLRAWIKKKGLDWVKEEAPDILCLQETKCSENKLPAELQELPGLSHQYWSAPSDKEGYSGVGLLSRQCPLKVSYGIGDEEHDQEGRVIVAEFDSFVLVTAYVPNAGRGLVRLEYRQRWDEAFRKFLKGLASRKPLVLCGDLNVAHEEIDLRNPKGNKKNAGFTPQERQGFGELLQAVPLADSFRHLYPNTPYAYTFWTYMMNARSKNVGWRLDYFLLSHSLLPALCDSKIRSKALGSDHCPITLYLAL
Alpha-galactosidase A (Homo sapiens), sequence (P06280 whole entry, looked up): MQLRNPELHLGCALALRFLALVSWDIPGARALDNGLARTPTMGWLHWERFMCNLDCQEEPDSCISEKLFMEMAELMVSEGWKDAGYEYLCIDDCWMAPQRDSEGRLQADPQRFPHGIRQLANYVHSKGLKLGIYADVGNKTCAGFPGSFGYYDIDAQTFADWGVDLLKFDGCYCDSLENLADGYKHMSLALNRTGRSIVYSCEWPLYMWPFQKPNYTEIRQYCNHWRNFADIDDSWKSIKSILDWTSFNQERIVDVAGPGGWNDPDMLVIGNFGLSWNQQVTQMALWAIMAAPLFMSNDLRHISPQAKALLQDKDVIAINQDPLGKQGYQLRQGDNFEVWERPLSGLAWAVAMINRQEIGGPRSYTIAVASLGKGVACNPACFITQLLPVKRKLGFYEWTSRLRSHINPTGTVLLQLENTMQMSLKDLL

| Structure (SMILES) | outcome [1] | Potency [2] | Potency [3] | Potency [4] | Potency [5] | Potency [6] | Potency [7] | outcome [8] | outcome [9] | activity change, negative = inhibition [10] | max response [10, 11] | max response [10, 12] |
| --- | --- | --- | --- | --- | --- | --- | --- | --- | --- | --- | --- | --- |
| COC(=O)C(N)Cc1ccc(Cl)cc1 (stereo not given) | inactive | inactive | inactive | inactive | inactive | inactive | inactive |  |  |  |  |  |
| NC(=O)CC[C@H](N)C(=O)O | inactive | inactive | inactive | inactive | inactive | inactive | inactive |  |  |  |  |  |
| CN1CCN(c2nc3cc(C(F)(F)F)ccc3n3cccc23)CC1 | inactive | inactive |  |  | 5.01 µM (active) | 8.91 µM (active) | 7.94 µM (active) | inactive | inactive | 2.45% (inactive) | 18.9% | 20.6% |
| NC(N)=NC(N)=Nc1ccccc1 | inactive | inactive |  | inactive | inactive |  |  | inactive | inactive | -1.27% (inactive) and 5.81% (inactive) | 10.6% and 8.56% | 10.2% and 16.5% |
| CCCCCCCCCC(=O)NC(CN1CCOCC1)[C@H](O)c1ccccc1 (stereo not given in full) | inactive | inactive | inactive | inactive | 1.26 µM (active) | 2 µM (active) | 6.31 µM (active) |  |  |  |  |  |
| N[C@H](C(=O)O)[C@H]1C[C@@H]1C(=O)O | inactive | 39.8 µM (active) | inactive | inactive | inactive | inactive | inactive |  |  |  |  |  |
| Cc1cccc(C2CN(C)CCc3c2cc(O)c(O)c3Cl)c1 (stereo not given) | inactive | inactive | inactive | inactive | 7.94 µM (active) | 8.91 µM (active) | 8.91 µM (active) |  |  |  |  |  |
| N[C@H]1CONC1=O | inactive | inactive | inactive |  | inactive | inactive | inactive |  |  |  |  |  |
| CCN(CC)CCOC(=O)c1cc(Cl)c(N)cc1OC | inactive | inactive | inactive | inactive | inactive | inactive | inactive | inactive |  |  |  |  |
| O=c1[nH]ccc2c(O)cccc12 | inactive | inactive | inactive | inactive | inactive | inactive | inactive | inactive | inactive |  |  |  |
| O[Si](CCCN1CCCCC1)(c1ccc(F)cc1)C1CCCCC1 (stereo not given) | inactive | inactive | inactive |  | 0.0708 µM (active) | 0.0398 µM (active) | 0.0794 µM (active) |  |  |  |  |  |
| O=C(O)C1=CCNCC1 | inactive | inactive | inactive | inactive | inactive | inactive | inactive | inactive |  |  |  |  |
| COC1(C2=NCCN2)COc2ccccc2O1 (stereo not given) | inactive | inactive | inactive | inactive | inactive |  | inactive |  |  |  |  |  |
| O=[N+]([O-])c1cccc2c(Br)[nH]nc12 | inactive | inactive | inactive | inactive | inactive |  | inactive | inactive | inactive |  |  |  |
| O=C1C2C=CC=CC2=NC(=S)N1CCN1CCC(=C(c2ccc(F)cc2)c2ccc(F)cc2)CC1 (stereo not given) | inactive | inactive | inactive |  | 8.91 µM (active) |  |  |  |  |  |  |  |
| C[C@H](NC(=O)/C(C#N)=C/c1ccc(O)c(O)c1)c1ccccc1 | inactive | inactive | inactive | inactive | 7.08 µM (active) | 11.2 µM (active) | 14.1 µM (active) | inactive | inactive |  |  |  |
